We go through seven molecules from PubChem BioAssay (NCATS).

Experiment [1] concerns the target Estrogen receptor (Homo sapiens) (UniProt P03372). Description: qHTS assay for small molecule antagonists of estrogen receptor alpha signaling (AID 588513; active means well fitted curve in the direction sought with a large enough effect in the signal ratio, with a control signal flat, not every such curve was filed as active; the % refers to the signal ratio; further: potency means the concentration at half of the fitted maximal effect). Put shortly:
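ER-alpha-UAS-bla GripTite HEK 293 cells in 2% charcoal/dextran-treated FBS medium; compounds titrated (1:2, duplicate), then stimulated with 0.5 nM 17-beta-estradiol for 18 h at 37C. CCF4 beta-lactamase fluorescence; Hill-fit IC50 and efficacy.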
A general note: In qHTS, concentration-response curves come from the screen itself.

Experiment [2] addresses Peroxisome proliferator-activated receptor delta (Homo sapiens) (UniProt Q03181). Description: qHTS assay for small molecule agonists of peroxisome proliferator-activated receptor delta signaling (AID 588534).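 Further: 0% = DMSO basal wells and 100% = positive control agonist at 10 µM.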 The gist of the method:
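Reporter cells were plated and held 5 hrs at 37 C before compounds were added. After 18 hrs at 37 C, CCF4 dye was loaded for 2 hrs at RT and fluorescence measured.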

Experiment [3] has as its target Estrogen receptor (Homo sapiens) (UniProt P03372). Description: qHTS assay for small molecule agonists of estrogen receptor alpha signaling (AID 588514).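 Further: 0% = vehicle only and 100% = reference agonist; nearly all actives have a fitted effect of over 70% in size.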 The gist of the method:
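Reporter-gene assay. […] controls beta-lactamase in HEK 293 GripTite cells; after 18 hrs with compound, CCF4 substrate is added for 2 hrs and fluorescence is read.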

In experiment [4] the target is Peroxisome proliferator-activated receptor gamma (Homo sapiens) (UniProt P37231). Description: qHTS assay for small molecule antagonists of peroxisome proliferator-activated receptor gamma signaling (AID 588537; active means well fitted inhibition curve with a large enough effect in the signal ratio, with a control signal flat, not every such curve was filed as active; the % refers to the signal ratio;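 further: reporter cells co-stimulated with 50 nM rosiglitazone agonist during compound treatment; % of control where 0% means no effect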). The gist of the method: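 Inhibitors of agonist-stimulated UAS-bla reporter activity were sought in HEK293 cells; rosiglitazone (50 nM) defined full signal and DMSO baseline. Curves fitted to Hill model gave IC50 and efficacy.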
Peroxisome proliferator-activated receptor gamma (Homo sapiens), sequence (P37231 whole entry, looked up): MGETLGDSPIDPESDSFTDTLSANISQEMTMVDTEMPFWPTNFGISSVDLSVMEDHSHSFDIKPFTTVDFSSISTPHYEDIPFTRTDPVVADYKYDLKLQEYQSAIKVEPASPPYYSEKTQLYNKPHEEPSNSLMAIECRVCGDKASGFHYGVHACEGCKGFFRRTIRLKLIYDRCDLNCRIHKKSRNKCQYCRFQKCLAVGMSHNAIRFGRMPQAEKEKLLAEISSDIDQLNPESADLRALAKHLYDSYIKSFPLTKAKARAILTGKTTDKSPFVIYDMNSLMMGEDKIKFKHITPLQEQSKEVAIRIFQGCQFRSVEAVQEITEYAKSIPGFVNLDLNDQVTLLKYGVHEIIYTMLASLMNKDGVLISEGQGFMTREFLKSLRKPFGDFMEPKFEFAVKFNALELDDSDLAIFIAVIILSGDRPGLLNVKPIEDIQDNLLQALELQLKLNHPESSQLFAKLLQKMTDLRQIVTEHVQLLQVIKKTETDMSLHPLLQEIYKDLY

Experiment [5] can be described thus: qHTS assay for small molecule agonists of retinoid X receptor alpha signaling (AID 588544).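 On activation: 0% = DMSO basal wells and 100% = reference agonist.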 Particulars: HEK293T RXRa-UAS-bla, beta-lactamase reporter, 18 h; 530 nm emission.
In experiment [6] the target is Retinoic acid receptor RXR-alpha (Homo sapiens) (UniProt P19793). Described as above.
Retinoic acid receptor RXR-alpha (Homo sapiens), sequence (P19793 whole entry, looked up): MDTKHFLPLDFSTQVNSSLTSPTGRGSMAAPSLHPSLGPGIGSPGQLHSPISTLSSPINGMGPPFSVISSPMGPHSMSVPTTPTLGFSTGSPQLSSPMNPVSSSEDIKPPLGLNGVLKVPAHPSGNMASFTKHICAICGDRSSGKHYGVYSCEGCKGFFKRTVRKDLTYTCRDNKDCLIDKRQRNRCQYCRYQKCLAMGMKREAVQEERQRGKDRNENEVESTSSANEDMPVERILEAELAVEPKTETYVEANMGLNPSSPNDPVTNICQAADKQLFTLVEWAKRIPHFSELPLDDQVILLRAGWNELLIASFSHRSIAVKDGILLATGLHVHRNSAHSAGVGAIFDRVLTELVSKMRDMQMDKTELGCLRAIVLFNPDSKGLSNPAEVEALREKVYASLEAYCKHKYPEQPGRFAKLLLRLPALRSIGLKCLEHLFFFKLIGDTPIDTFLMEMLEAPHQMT
Experiment [7] concerns the target Thyroid hormone receptor beta (Homo sapiens) (UniProt P10828). Description: qHTS assay for small molecule agonists of thyroid hormone receptor beta signaling (AID 588545). The gist of the method:
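In this cell-based screen, titrated compounds act on HEK 293 cells held in medium with 2% charcoal/dextran FBS, NEAA and pyruvate for 18 hrs at 37 C. Responses are expressed relative to T3 (10 nM) as 100% and basal DMSO as 0%.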

Experiment [8] can be described thus: qHTS assay for small molecule antagonists of retinoid X receptor alpha signaling (AID 588546; active means well fitted inhibition curve with a large enough effect in the signal ratio, with a control signal flat, not every such curve was filed as active; the % refers to the signal ratio;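 further: cells stimulated with 9-cis-retinoic acid as agonist; on the % scale 0 is the no-effect control and ±100 the full control effect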). Particulars: HEK293T RXRa-UAS-bla, beta-lactamase ratio, antagonist mode; measured here: W530 green channel, cytotoxicity proxy. Put shortly: (§1)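 Beta-lactamase reporter inhibition, read as CCF4 fluorescence ratio (ex 405, em 460/530 nm) after 2 h at RT. HEK293T UAS-bla cells, 2500/well, were stimulated with 9-cis-RA at 500 or 100 nM final alongside test compound for 18 h at 37 C.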

In experiment [9] the target is Retinoic acid receptor RXR-alpha (Homo sapiens) (UniProt P19793). The description is as above. To be noted: HEK293T RXRa-UAS-bla, beta-lactamase ratio, antagonist mode. Put shortly:
as §1

The target of experiment [10] is Thyroid hormone receptor beta (Homo sapiens) (UniProt P10828). As to the kind of experiment: qHTS assay for small molecule antagonists of thyroid hormone receptor beta signaling (AID 588547; active means well fitted inhibition curve with a large enough effect in the signal ratio, with a control signal flat, not every such curve was filed as active; the % refers to the signal ratio;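 further: cells stimulated with 0.4 nM T3 agonist during compound exposure; series mostly up to about 77 µM; on the % scale 0 is the no-effect control and ±100 the full control effect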). To be noted: TR-UAS-bla HEK293, beta-lactamase ratio, antagonist mode, 18 h. The gist of the method: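 Inhibition of T3-driven (0.4nM final) beta-lactamase reporter activity was measured over 0.59 nM to 92 uM compound after 18 h at 37 C. The cells were GripTite HEK293 TR-UAS-bla in charcoal/dextran-stripped serum, with CCF4 ratio read-out and IC50 from Hill fits.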
Thyroid hormone receptor beta (Homo sapiens), sequence (P10828 whole entry, looked up): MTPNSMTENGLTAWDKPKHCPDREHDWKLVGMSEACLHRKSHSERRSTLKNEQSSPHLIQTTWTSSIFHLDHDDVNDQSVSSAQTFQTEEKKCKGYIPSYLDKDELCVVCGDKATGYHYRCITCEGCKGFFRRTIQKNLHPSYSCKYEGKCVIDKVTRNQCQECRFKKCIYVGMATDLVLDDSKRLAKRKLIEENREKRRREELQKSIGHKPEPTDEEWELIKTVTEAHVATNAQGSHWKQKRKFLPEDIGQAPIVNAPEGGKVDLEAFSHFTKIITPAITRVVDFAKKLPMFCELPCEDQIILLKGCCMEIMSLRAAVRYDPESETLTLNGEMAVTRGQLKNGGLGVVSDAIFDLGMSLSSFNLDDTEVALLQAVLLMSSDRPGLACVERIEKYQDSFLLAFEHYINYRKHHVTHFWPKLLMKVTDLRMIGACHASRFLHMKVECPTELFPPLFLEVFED

Experiment [11] can be described thus: qHTS assay for small molecule activators of the p53 signaling pathway (AID 651743; active means well fitted activation curve with a large enough effect in the signal ratio, not every such curve was filed as active; the % refers to the signal ratio; further: series mostly up to about 92 µM; % of control where 0% means no effect). To be noted: HCT-116 p53RE-bla, beta-lactamase FRET ratio, 16 h; activation: stronger effect = higher value. The gist of the method:
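Screen for p53 pathway agonists uses stably transfected p53RE-bla HCT-116 cells, 4,000 per well, treated 16 h at 37 C with compounds in DMSO.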

The nature of experiment [12]: qHTS assay for environmental chemicals that activate the Aryl hydrocarbon Receptor (AhR) signaling pathway (AID 651777; active means well fitted curve in the direction sought with a large enough effect; an effect the other way counts as inactive or inconclusive; further: % of control where 0% means no effect; nearly all actives have a fitted effect of over 15% in size). To be noted: 1A2-DRE human hepatoma cells, luciferase, 24 h; activation: stronger effect = higher value. The gist of the method: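 Stable CYP1A2 promoter/DRE-luciferase human hepatoma line treated 24 hr; One-Glo luminescence, 30 min RT.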
Experiment [13] concerns the target Peroxisome proliferator-activated receptor alpha (Homo sapiens) (UniProt Q07869). Description: qHTS assay for small molecule agonists of the peroxisome proliferator-activated receptor alpha (PPARalpha) signaling pathway (AID 651778; active means well fitted curve in the direction sought with a large enough effect; an effect the other way counts as inactive or inconclusive; further: % of control where 0% means no effect). To be noted: PathHunter PPARalpha complementation, chemiluminescence, 6 h; max response: stronger effect = higher value. The gist of the method: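 Chemiluminescence from complemented enzyme reported PPARalpha activation in cells after 6 hr of compound treatment at 37 C. The detection reagent was incubated for 60 min at room temperature, and compounds were scored as agonists.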

Experiment [14] can be described thus: qHTS assay for small molecule agonists of the antioxidant response element (ARE) signaling pathway measured by Nrf2-dependant transcriptional activity (AID 720636; active means well fitted curve in the direction sought with a large enough effect in the repeat runs; an effect the other way counts as inactive or inconclusive;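 further: HepG2 cells with an ARE-driven luciferase reporter; % of control where 0% means no effect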). The gist of the method: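 Reporter gene assay, HepG2 ARE-luc: 16 hr compound, 37 C, 5% CO2; read-out luciferase luminescence.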
The nature of experiment [15]: qHTS assay for small molecule agonists of the antioxidant response element (ARE) signaling pathway measured by Nrf2-dependant transcriptional activity - cell viability counter screen (AID 720653; active means well fitted curve in the direction sought with a large enough effect in the repeat runs; an effect the other way counts as inactive or inconclusive; further: on the % scale 0 is the no-effect control and ±100 the full control effect). Particulars: ARE-bla HepG2 viability, CellTiter-Glo ATP luminescence, 16 h; max response: stronger effect = lower value. Put shortly:
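Cytotoxicity counter screen: intracellular ATP quantified by CellTiter-Glo luminescence in the same ARE-bla HepG2 plates, after 16 h compound exposure and a 2 h beta-lactamase substrate step.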

The nature of experiment [16]: qHTS assay for cell viability of HEK293 cells (AID 743288; active means well fitted curve in the direction sought with a large enough effect; an effect the other way counts as inactive or inconclusive; further: on the % scale 0 is the no-effect control and ±100 the full control effect; nearly all actives have a fitted effect of over 50% in size). Particulars: ATP luminescence (CellTiter-Glo), 18 h; max response: stronger effect = lower value. Put shortly: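 Parental HEK293 cells, 2,000 per well, preincubated at least 5 h at 37 C, then exposed to compounds in DMSO for 18 h at 37 C. Viability by CellTiter-Glo ATP luminescence after 30 min at room temperature.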

The nature of experiment [17]: qHTS assay for cell viability of the p53RE-bla HCT-116 cell line (AID 743292; active means well fitted curve in the direction sought with a large enough effect; an effect the other way counts as inactive or inconclusive; further: on the % scale 0 is the no-effect control and ±100 the full control effect; nearly all actives have a fitted effect of over 55% in size). Put shortly:
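Readout: CellTiter-Glo luminescence after 30 min RT. Treatment: compounds in DMSO, 16 h, 37 C. Cells: CellSensor p53RE-bla HCT-116, 4,000/well, preincubated 5 h.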

Experiment [18] addresses Nuclear receptor subfamily 1 group I member 2 (Rattus norvegicus) (UniProt Q9R1A7). As to the kind of experiment: qHTS assay for small molecule activators of the rat pregnane X receptor (rPXR) signaling pathway (AID 651751; call rule not given here; further: 0% is about no effect). Particulars: rPXR reporter cells, luciferase (One-Glo), 24 h.
Experiment [19] deals with Peroxisome proliferator-activated receptor gamma (Homo sapiens) (UniProt P37231). Description: qHTS assay for small molecule agonists of peroxisome proliferator-activated receptor gamma signaling (AID 588536; active means well fitted curve in the direction sought with a large enough effect in the signal ratio, with a control signal flat, not every such curve was filed as active; the % refers to the signal ratio;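 further: 0% = DMSO basal wells and 100% = rosiglitazone at 2 µM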). The gist of the method:
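HEK293 UAS-bla reporter line, 1% charcoal/dextran FBS; titration, 16 h, 37 C; CCF4 loading 2 h RT; fluorescence 460/530 nm. Normalized to rosiglitazone 2 uM = 100%, DMSO = 0%.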

The target of experiment [20] is Vitamin D3 receptor (Homo sapiens) (UniProt P11473). Description: qHTS assay for small molecule antagonists of vitamin D receptor signaling (AID 588541).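 Further: receptor activated by calcitriol during compound treatment; series mostly up to about 77 µM; on the % scale 0 is the no-effect control and ±100 the full control effect.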 Put shortly:
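Antagonist-mode beta-lactamase reporter assay: HEK293T VDR-UAS-bla cells were exposed to titrated compound alongside 1-alpha,25-dihydroxyvitamin D3 at 3 nM final for 16 h. Values were normalized to the 50 nM agonist control and DMSO basal, with IC50 and efficacy from Hill equation fits.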

Records with an inconclusive call do not appear. The source made the active and inactive calls. Unless noted, the call rests on the fitted dose curve.

Peroxisome proliferator-activated receptor alpha (Homo sapiens), sequence (Q07869 whole entry, looked up): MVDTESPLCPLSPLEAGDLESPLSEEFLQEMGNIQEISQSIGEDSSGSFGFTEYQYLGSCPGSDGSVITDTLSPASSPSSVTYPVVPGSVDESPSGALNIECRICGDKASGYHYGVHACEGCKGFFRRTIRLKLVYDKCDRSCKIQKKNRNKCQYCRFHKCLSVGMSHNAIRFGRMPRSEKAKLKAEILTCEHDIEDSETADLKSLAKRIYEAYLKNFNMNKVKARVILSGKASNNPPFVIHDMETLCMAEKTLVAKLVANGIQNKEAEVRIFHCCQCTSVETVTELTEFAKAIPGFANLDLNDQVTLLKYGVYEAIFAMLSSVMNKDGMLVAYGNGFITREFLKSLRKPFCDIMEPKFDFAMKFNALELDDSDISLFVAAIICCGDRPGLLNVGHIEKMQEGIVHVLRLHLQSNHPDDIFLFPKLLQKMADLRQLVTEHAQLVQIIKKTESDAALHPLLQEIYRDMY
Vitamin D3 receptor (Homo sapiens), sequence (P11473 whole entry, looked up): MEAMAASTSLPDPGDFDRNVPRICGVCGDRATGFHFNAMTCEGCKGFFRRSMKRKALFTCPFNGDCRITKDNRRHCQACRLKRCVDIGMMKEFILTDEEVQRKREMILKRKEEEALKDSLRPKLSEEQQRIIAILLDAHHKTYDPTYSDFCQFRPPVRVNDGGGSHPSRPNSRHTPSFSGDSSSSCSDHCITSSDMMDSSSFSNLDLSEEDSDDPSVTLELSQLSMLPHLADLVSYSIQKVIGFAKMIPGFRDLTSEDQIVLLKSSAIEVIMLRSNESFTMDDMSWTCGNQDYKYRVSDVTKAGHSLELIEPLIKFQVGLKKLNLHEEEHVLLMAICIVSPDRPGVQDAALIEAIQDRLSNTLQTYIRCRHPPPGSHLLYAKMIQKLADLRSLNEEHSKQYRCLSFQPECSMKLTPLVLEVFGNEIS
Nuclear receptor subfamily 1 group I member 2 (Rattus norvegicus), sequence (Q9R1A7 whole entry, looked up): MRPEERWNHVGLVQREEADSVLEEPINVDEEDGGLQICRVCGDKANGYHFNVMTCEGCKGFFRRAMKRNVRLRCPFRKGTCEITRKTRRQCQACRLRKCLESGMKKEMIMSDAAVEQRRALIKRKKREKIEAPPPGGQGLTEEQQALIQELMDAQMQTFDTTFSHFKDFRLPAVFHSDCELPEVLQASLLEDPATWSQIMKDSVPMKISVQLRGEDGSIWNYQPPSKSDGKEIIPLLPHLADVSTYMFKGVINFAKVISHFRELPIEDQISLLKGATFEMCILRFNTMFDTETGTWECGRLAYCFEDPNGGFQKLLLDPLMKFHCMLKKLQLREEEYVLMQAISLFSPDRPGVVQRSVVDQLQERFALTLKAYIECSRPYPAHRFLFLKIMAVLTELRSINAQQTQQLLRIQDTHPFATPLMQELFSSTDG
Peroxisome proliferator-activated receptor delta (Homo sapiens), sequence (Q03181 whole entry, looked up): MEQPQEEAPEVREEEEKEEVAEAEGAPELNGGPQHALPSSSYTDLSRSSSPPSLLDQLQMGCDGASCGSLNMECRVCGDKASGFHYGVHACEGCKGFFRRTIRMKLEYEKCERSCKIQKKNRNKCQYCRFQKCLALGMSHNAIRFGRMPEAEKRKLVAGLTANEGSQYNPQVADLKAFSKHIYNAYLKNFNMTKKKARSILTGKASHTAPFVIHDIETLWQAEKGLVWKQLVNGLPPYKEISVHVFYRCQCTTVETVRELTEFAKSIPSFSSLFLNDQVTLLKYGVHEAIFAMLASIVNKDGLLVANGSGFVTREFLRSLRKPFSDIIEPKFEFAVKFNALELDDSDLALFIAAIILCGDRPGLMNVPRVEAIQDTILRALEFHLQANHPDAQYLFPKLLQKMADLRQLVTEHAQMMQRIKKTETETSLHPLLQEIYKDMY
Estrogen receptor (Homo sapiens), sequence (P03372 whole entry, looked up): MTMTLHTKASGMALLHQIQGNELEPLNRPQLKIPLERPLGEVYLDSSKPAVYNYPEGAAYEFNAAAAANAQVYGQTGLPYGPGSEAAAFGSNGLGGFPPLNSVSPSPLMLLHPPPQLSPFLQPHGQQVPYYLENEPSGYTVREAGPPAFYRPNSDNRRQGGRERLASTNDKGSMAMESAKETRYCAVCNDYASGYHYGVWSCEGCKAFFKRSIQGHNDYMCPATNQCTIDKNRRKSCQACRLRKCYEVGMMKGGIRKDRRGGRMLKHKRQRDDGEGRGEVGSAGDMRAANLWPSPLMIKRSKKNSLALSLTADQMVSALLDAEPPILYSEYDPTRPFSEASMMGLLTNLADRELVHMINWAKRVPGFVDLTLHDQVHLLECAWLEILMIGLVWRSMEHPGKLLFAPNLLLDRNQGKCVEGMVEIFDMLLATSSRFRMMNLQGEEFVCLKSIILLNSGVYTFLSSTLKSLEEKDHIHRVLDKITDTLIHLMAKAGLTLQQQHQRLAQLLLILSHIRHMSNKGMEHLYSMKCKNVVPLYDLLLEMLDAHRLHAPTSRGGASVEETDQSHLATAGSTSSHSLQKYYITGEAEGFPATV

Consider `CCCN(CCC)c1c([N+](=O)[O-])cc(C(F)(F)F)c(N)c1[N+](=O)[O-]`, for which, in [1], the Potency is 31.6 µM [inhibitor] (active). Moreover, the molecule was classed as inactive in experiment [2].

Take `Cc1cc(Cl)ccc1OC(C)C(=O)O` (stereo not given): the Potency result in [1], in experiment [3], in experiment [4], in experiment [6], in experiment [7] and in experiment [14] was “inactive” in each case. In addition, the Potency entry in experiment [17] is “inactive”. Also, the molecule was classed as inactive in experiment [2]. Further, the max response is -5.5% in experiment [5]; -2.86% in [8]; -2.46% (inactive) in [9]; 2.19% (inactive) in [13]; -3.1% (inactive) in [15]; 0.82% (inactive) in experiment [16]. For the same molecule, the max response in experiment [18] was -0.122% (inactive). Further, the activity change % (negative = inhibition) in [10] is -3.04% (inactive). Further, the activation was -1.95% (inactive) in experiment [11] and 0.794% (inactive) in [12].

With `O=P(OCC(Br)CBr)(OCC(Br)CBr)OCC(Br)CBr` (stereo not given), the Potency in experiment [1] is 35.5 µM [inhibitor] (active). Besides, the Potency entry in experiment [7], in [14] and in [17] was “inactive” throughout. The activity change % (negative = inhibition) in experiment [10] was -25.3% (inactive). Further, in experiment [11], the activation is 10.6% (inactive). Besides, the max response in [13] was -0.385% (inactive); in experiment [15], -25.3% (inactive); in experiment [18], 0.175% (inactive).

As to `CNC(=O)O/N=C(\SC)C(=O)N(C)C`, the Potency entry in [1], in [19], in experiment [20], in [6], in [7] and in [14] was “inactive” each time. Also, in experiment [17], the Potency entry was “inactive”. The outcome in experiment [2] was inactive. Further, the max response in experiment [5] was -12.6%; in experiment [8], -5.53%; in [9], -20.9% (inactive); in [13], 0.554% (inactive); in experiment [15], -17.7% (inactive); in [16] it was -24.8% (inactive). Also, in [18], the max response was -0.972% (inactive). Moreover, in experiment [10], the activity change % (negative = inhibition) is 0.203% (inactive). For the same molecule, the activation in experiment [11] is 2.97% (inactive); in experiment [12] it was -0.668% (inactive).

`COc1nc(C)nc(NC(=O)NS(=O)(=O)c2ccccc2Cl)n1`: the Potency result in [1], in experiment [3], in experiment [19], in experiment [4], in experiment [20] and in experiment [6] was “inactive” throughout. The Potency entry in experiment [7] and in experiment [17] was “inactive” each time. Moreover, the max response in experiment [5] was -7.69%; in experiment [8] it was -9.33%; in [9], -1.72% (inactive); in experiment [13], -1.56% (inactive); in experiment [15] it was -0.816% (inactive); in experiment [16], -13% (inactive). Besides, the max response in experiment [18] was -1.17% (inactive). For the same molecule, the results for the activation in experiment [11] and in experiment [12] were -1.02% (inactive) and 1.34% (inactive), respectively.

For the molecule `Clc1ccccc1-c1nnc(-c2ccccc2Cl)nn1`, the Potency result in experiment [1], in experiment [3], in experiment [19], in [4], in [20] and in experiment [6] was “inactive” in each case. The Potency result in experiment [7] and in [17] was “inactive” each time. For the same molecule, the molecule was called inactive in experiment [2]. Further, the max response in experiment [5] was -1.99%; in experiment [8], -19.7%; in experiment [13], -0.0144% (inactive); in experiment [15], -3% (inactive); in experiment [16], -8.84% (inactive).

On to `C=C(C)CN(CC)c1c([N+](=O)[O-])cc(C(F)(F)F)cc1[N+](=O)[O-]`, for which the Potency result in experiment [1], in experiment [3], in experiment [19], in experiment [4], in [20] and in experiment [6] was “inactive” in each case. The Potency entry in [7], in [14] and in experiment [17] was “inactive” throughout. In addition, the call in experiment [2] was inactive. Besides, the max response in experiment [5] is 3.32%; in [8], -6.07%; in experiment [13], 0.658% (inactive); in [15] it was 5.45% (inactive); in [16], -3.14% (inactive). Moreover, the activation was 0.904% (inactive) in [11] and 1.28% (inactive) in [12].
